The entries come from a sample that favours hits as a whole.
NS1 function inh: inhibitors of influenza NS1 protein function | Potency, µM (series often up to 46.1 µM), for the others: at the top dose activity, positive = more growth | AID 2326 | actives 0.4% (n = 270,000); calls by dose curve; note: actives are rising curves; nearly all actives have a fitted effect of over 50% in size
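Read-out: OD600 growth recovery of NS1-expressing budding yeast. Cells grown overnight at 30C in -URA glucose medium, washed, resuspended and diluted 1:100 in 2% galactose assay medium, pH 6.0. Same strain lacking NS1 served as positive control.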
Cruzain noTriton: blocks cruzain activity in detergent-free assay. Potency, µM, without a hit: max response, negative = inhibition, hits mostly inhibitors. purified cruzain, Z-FR-AMC fluorescence, no detergent. actives 2.3% (n = 200,000). P25779;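 note: plate controls were enzyme without inhibitor for no effect and buffer without enzyme for full effect; nearly all actives have a fitted effect of over 40% in size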
Target sequence (P25779 123-467 limits assumed): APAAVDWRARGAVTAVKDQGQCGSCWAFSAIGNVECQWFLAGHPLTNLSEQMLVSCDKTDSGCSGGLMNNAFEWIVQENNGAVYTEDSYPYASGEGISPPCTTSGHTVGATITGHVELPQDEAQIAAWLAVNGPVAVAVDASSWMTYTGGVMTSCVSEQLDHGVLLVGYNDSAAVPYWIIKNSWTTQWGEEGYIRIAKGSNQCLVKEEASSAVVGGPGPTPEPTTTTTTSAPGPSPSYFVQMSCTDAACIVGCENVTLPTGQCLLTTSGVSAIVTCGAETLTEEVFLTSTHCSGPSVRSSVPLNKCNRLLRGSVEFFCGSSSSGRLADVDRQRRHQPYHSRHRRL
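Detergent-free condition (0.00005% Triton X-100) in acetate buffer pH 5.5 with DTT. 1.5 nM enzyme and compound were pre-mixed 15 min, then 2 uM Z-FR-AMC substrate added; reaction progress from fluorescence change between first and third reads (60 s).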
Cruzain inh Det: cruzain (T. cruzi) inhibition with detergent. purified cruzain, Z-FR-AMC fluorescence, 0.01% Triton. Potency, µM, for the others: max response, negative = inhibition, usual class: inhibitors. actives 0.43% (n = 200,000). AID 1478;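 note: plate controls were neutral wells for no effect and buffer without enzyme for full effect; nearly all actives have a fitted effect of over 40% in size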
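Cysteine protease activity tested under reducing, mildly acidic conditions (100 mM sodium acetate pH 5.5, 5 mM DTT) plus 0.01% Triton X-100. Cruzain 1.5 nM; substrate Z-FR-AMC 2 uM; 15 min compound preincubation at room temperature.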
* hit, by the source's call; ? = inconclusive; nt = no result shown. Unless noted, calls come from the whole dose curve; as a rule, active = well fitted curve in the direction sought with a large enough effect; inconclusive = small, poorly fitted or top-dose-only effect, or another doubt; inactive = no such curve, though single readings can be large; an effect the other way counts as inactive or inconclusive. Potency is the fitted concentration of half-maximal effect.

SMILES | NS1 function inh | Cruzain noTriton | Cruzain inh Det
COc1ccccc1NC(=O)CSCc1cc(=O)c2cccc(Cl)c2[nH]1 | nt | -5% | 1%
Cc1ccc(C(=O)NNC(=O)CSc2nnc3c(n2)[nH]c2ccc(C)cc23)cc1 | 9% | ? | 2%
CCC(=O)NCCc1nc2ccccc2n1Cc1ccccc1 | -8% | -17% | 0%
Cc1ccc(CSCCNC(=O)/C=C/c2ccc(Cl)cc2)cc1 | 3% | 13µM* | 4%
Cc1[nH]n(-c2ncc(-c3ccc(Cl)cc3)s2)c(=O)c1C(c1ccc(Cl)cc1)C(C#N)C#N (stereo not given) | 8% | 3.2µM* | ?
N#C/C(=C\c1ccccc1[N+](=O)[O-])c1nc(C2CC2)cs1 | -27% | 7% | -7%
Cc1ccc(N=C2C(=S)N(c3ccc(C)cc3)C(=N)N2/N=C/c2ccc(Cl)cc2)cc1 | 6% | 3.2µM* | -4%
COc1ccc2c(c1[N+](=O)[O-])CCC/C2=N/OC(=O)c1cccc2ccccc12 | -3% | 20µM* | -2%
CCc1ccc(C(=O)NC2=NC(c3cc(OC)ccc3OC)CC(=O)N2)cc1 (stereo not given) | nt | -9% | -3%
Cn1nnc(NCc2cc(Br)ccc2OCc2cccs2)n1 | -10% | 32µM* | -4%
CCCNc1oc(-c2cccc3ccccc23)nc1C#N | 4% | 3.2µM* | ?
CC(=O)c1ccc(N2CCN(C(=O)C3CCN(S(=O)(=O)c4cccc5nonc45)CC3)CC2)cc1 | nt | 28% | -2%
COc1cccc(-c2cncnc2NCc2cccc(C)c2)c1 | nt | -2% | 4%
O=C(Oc1ccccc1)N1CCC[C@@]2(CCN(c3ccccc3)C2)C1 | nt | -22% | -2%
CC1(C)N=C(N)N=C(N)N1c1cccc(OCc2cccc([N+](=O)[O-])c2)c1 | -8% | 2% | 1%
N#Cc1cccc(NC(=O)CSc2ccccc2)c1 | -1% | -16% | 3%
CCn1nnc(NC(=O)c2cccc(-c3cc4ccccc4oc3=O)c2)n1 | -18% | 1% | -2%
CCCCCc1ccc(-c2ccc(/C=C/C(N)=O)cc2)nc1 | -3% | 13µM* | -1%
CCOc1ccc(-c2nnc(SCC(=O)Nc3cccc(Cl)c3C)o2)cc1 | nt | ? | -6%
O=C(Nc1cccc(Cl)c1)c1c(O)c2c(n(Cc3ccco3)c1=O)CCCC2 | ? | 7.9µM* | -2%
CCCCc1ccc(N=N/C(C(=O)Nc2ccc(NC(C)=O)cc2OC)=C(/C)O)cc1 | 21% | 15% | 10µM*
FC(F)(F)c1ccc(Cl)cc1 | nt | -6% | -7%
O=c1oc(-c2ccco2)nc2ccccc12 | -117% | 2% | -3%
CCCCOc1ccc(S(=O)(=O)Nc2ccc(-c3ccc(N4CCCCC4)nn3)cc2)cc1 | nt | 32µM* | -5%
N#Cc1cc2c(=O)n3ccccc3nc2n(-c2nnc(SCc3ccccc3)s2)c1=O | nt | 3% | 1%
SMILES | NS1 function inh | Cruzain noTriton | Cruzain inh Det
Cc1cccc(CCNc2nc3ccccc3n3nnnc23)c1 | 11% | -12% | 4%
COc1ccc(NC(=O)C(NC(=O)/C=C\c2ccc3c(c2)OCO3)c2ccccc2)cc1 (stereo not given) | nt | 10% | -1%
C/C(CC(=O)Nc1ccc(OCc2ccccc2)cc1)=N\NC(=O)C(=O)Nc1ccc(C)c(Cl)c1 | -1% | 7.9µM* | 1%
Cc1cccc(NC(=S)N/N=C/c2cccc([N+](=O)[O-])c2)c1 | 0% | 1% | -14%
Cc1cccc(N2CCN(S(=O)(=O)c3cc(C(=O)Nc4ccc(Oc5ccccc5)cc4)ccc3F)CC2C)c1 (stereo not given) | nt | -26% | 0%
COC(=O)C1(Cc2ccccc2)C=C2C(=C(C(C)C)C(=O)C2C)CN1 (stereo not given) | nt | 0% | 6%
COc1cccc(NC(=O)c2nnn(Cc3cccc(C(F)(F)F)c3)c2N)c1 | nt | 7% | 3%
CCn1c2ccccc2c2cc(NC(=O)CSc3nnc(-c4cccc(C)c4)o3)ccc21 | -7% | 7.9µM* | 7%
CCOC(=O)C1=C(CSc2nc3ccccc3s2)NC(=O)NC1c1ccc(OC)cc1 (stereo not given) | 12% | 25µM* | -3%
Cc1ccc(NC(=O)CCS(=O)(=O)c2ccc(Br)s2)c(Br)c1 | nt | 9% | -1%
CCS(=O)(=O)c1nc2ccccc2n1CC(=O)Nc1ccccc1C(=O)OC | nt | 5% | -2%
CCN1/C(=C2\SC(=S)N(Cc3ccccc3)C2=O)Sc2ccccc21 | 3% | 10µM* | -8%
CCOC(=O)CSc1nc(-c2ccc(OC)cc2)cc(C(F)(F)F)c1C#N | nt | -3% | -3%
O=C(Nc1ccccc1)Nc1nnc(-c2ccccc2)s1 | 4% | nt | nt
Cc1cccc(NC(=O)c2cc(-c3ccc(C)s3)nc3ccccc23)n1 | 20% | 20µM* | -13%
CCOc1ccc2nc(NC3=NC(C)(C)C=C(C)N3)nc(C)c2c1 | -1% | 16µM* | 28µM*
CC(C)(c1cc(Br)c(OCC(Br)CBr)c(Br)c1)c1cc(Br)c(OCC(Br)CBr)c(Br)c1 (stereo not given) | nt | -8% | -2%
CN(C)c1ccc(N=Nc2ccccc2)cc1 | nt | -13% | -8%
COc1cc(NC(=S)NC(=O)c2c(OC)cccc2OC)ccc1NC(=O)c1cccs1 | 7% | -14% | -7%
